From PubChem BioAssay AID1076 (NMMLSC, 2008) come the findings set out here.

The source made the active and inactive calls.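 How the source made its calls: active means cell event count below 40, meaning activity score above 60 where score is 100 minus count; inactive means the rest.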

The assay in a line: cytotoxicity in LNCaP prostate cells – cell-based, cell event count, single point, cytotoxicity control for prostate differentiation activator project, confirmation (AID 1076).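 Further: counts scatter-gated live cells after medium removal discards detached dead cells.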 The following applies: LNCaP cell loss, flow cytometry event count, 4 d; at 100 µM; stronger effect = lower value.
With `CCOC(=O)N1CCC(NC(=O)c2cc3c(-c4ccccc4F)nn(C)c3s2)CC1`, the cell event count is 60 (inactive).
`Cc1cc(=O)c2ccccc2[nH]1`: the cell event count is 143 (inactive).
With `CCN1C(=O)OC2(CCCCC2)C1(C)O` (stereo unspecified) the figure was 230 (inactive); with `O=C(NCCCN1CCOCC1)c1cc2c(s1)CSC2`, 191 (inactive); with `CC(C)(C)c1ccc(C(O)CCCN2CCC(C(O)(c3ccccc3)c3ccccc3)CC2)cc1` (stereo unspecified), 12 (inactive).
Next, `CS(=O)(=O)c1nc(-c2cccs2)cc(C(F)(F)F)n1`: 53 (inactive); `CCc1nn(C(C)C(=O)N2CCc3ccccc3C2)c(=O)c2cc3occc3n12` (stereo unspecified): 91 (inactive).
With `Cc1oc(-c2ccc(Cl)cc2)nc1CN1CCC(C(=O)NCCCN2CCCC2=O)CC1` the figure was 51 (inactive); with `Cc1ccc2c(c1)NC(=O)C(CC(=O)NCCCN1CCN(c3cc(Cl)ccc3C)CC1)O2` (stereo unspecified), 6 (active); with `O=C(NCc1ccc(Cl)cc1)c1noc2c1CCCC2`, 311 (inactive).
On to `CCN(CCNC(=O)C1CCN(Cc2nc(-c3ccc(Cl)cc3)oc2C)CC1)c1ccccc1`, for which the cell event count is 24 (inactive).
Next, `COc1ccc(S(=O)(=O)Nc2ccc(F)c(Cl)c2)cc1OC`: 18 (inactive).
Regarding `CCOC(=O)c1c(NCc2ccc3c(c2)OCO3)c2ccccc2[nH]c1=O`, the cell event count was 39 (inactive).
Consider `COc1cc(C(=O)NCc2nnc(SCC(=O)NCc3ccccc3)o2)cc(OC)c1OC`, for which the cell event count is 104 (inactive).
Regarding `Cn1nc(-c2ccc(Cl)cc2)c2cc(C(=O)NCCCN3CCCC3)sc21`, the cell event count was 19 (inactive).
In the case of `CCc1ccc(-c2nc(CN3CCC(C(=O)N4CCN(c5ccccc5)CC4)CC3)c(C)o2)cc1`, the cell event count was 9 (inactive).
